PubChem BioAssay (NCI)
Compounds without any hit were thinned out: in the full panel of roughly 83,000, 20% have a hit.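 Interpretation: 100, growth as untreated; towards 0, rising growth inhibition; 0, no net growth; 0 to -100, cell death. Compounds scoring below 10 were considered active.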 Values without a mark were called inactive. The source made the active and inactive calls.

What was measured:
Assay in all cases: NCI-60 one-dose screen, 48 h (100 = growth as untreated, 0 = no growth, -100 = all killed)
Details in all cases: 10 µM unless noted
[1] = system: NCI-H23 lung
[2] = system: NCI-H226 lung
[3] = system: NCI-H322M lung
[4] = system: HOP-62 NSCLC
[5] = system: NCI-H460 lung
[6] = system: HOP-92 NSCLC
[7] = system: NCI-H522 lung
[8] = system: A549/ATCC NSCLC
[9] = system: 786-0 renal
[10] = system: COLO 205 colon

## Cc1ccc2nc(/C(C#N)=C(/CCCO)NC(Cc3ccccc3)C(=O)OCc3ccccc3)[nH]c(=O)c2c1 (stereo not given)
[1]
  growth: 43%
[2]
  growth: 103%
[3]
  growth: 94.4%
[4]
  growth: 88.2%
[5]
  growth: 110%
[6]
  growth: 108%
[7]
  growth: 112%
[8]
  growth: 114%
[9]
  growth: 93.9%
[10]
  growth: 87.8%

## COc1ccc(C(=O)Cn2c(C(=O)c3ccc(Cl)cc3)nc3ccccc32)cc1
[1]
  growth: 78.3%
[2]
  growth: 87.4%
[3]
  growth: 89.7%
[4]
  growth: 81.8%
[5]
  growth: 86.9%
[6]
  growth: 59.3%
[7]
  growth: 14.8%
[8]
  growth: 68.1%
[9]
  growth: 64.6%
[10]
  growth: 111%

## NNCCc1ccc(NC(=O)CCCc2ccc(C(=O)Nc3ccccc3N)cc2)cc1
[1]
  growth: 76.5%
[2]
  growth: 74.3%
[3]
  growth: 87%
[4]
  growth: 69.6%
[5]
  growth: 66.3%
[6]
  growth: 31.2%
[7]
  growth: 13.1%
[8]
  growth: 85.4%
[9]
  growth: 81.6%
[10]
  growth: 75.6%

## Cc1ccc(-c2nc(-c3cn(C)c4ncccc34)cs2)cc1
[1]
  growth: -7.81% [100 µM] (active)
[2]
  growth: -35.3% [100 µM] (active)
[3]
  growth: -32% [100 µM] (active)
[4]
  growth: -63.3% [100 µM] (active)
[5]
  growth: -48.5% [100 µM] (active)
[6]
  growth: -47.2% [100 µM] (active)
[7]
  growth: 6.25% [100 µM] (active)
[8]
  growth: 7.36% [100 µM] (active)
[9]
  growth: -52.8% [100 µM] (active)
[10]
  growth: -60.5% [100 µM] (active)

## [2H]C([2H])([2H])Oc1ccc(F)cc1/C=C/C(=O)/C=C(O)/C=C/c1cc(F)ccc1OC([2H])([2H])[2H]
[1]
  growth: 88.9%
[2]
  growth: 105%
[3]
  growth: 107%
[4]
  growth: 91.9%
[5]
  growth: 88.6%
[6]
  growth: 99.3%
[7]
  growth: 74.4%
[8]
  growth: 93.7%
[9]
  growth: 99.7%
[10]
  growth: 116%

## O=[N+]([O-])c1ccc(-c2cn3nc(-c4c[nH]c5ccccc45)sc3n2)cc1
[1]
  growth: 88.1%
[2]
  growth: 90.8%
[3]
  growth: 84.9%
[4]
  growth: 94.6%
[5]
  growth: 98%
[6]
  growth: 102%
[7]
  growth: 80.7%
[8]
  growth: 86.9%
[9]
  growth: 103%
[10]
  growth: 108%

## O=C(Nc1ccccc1O)c1ccc(CNC(=O)c2ccsc2Nc2ccnc(C(F)(F)F)c2)cc1
[1]
  growth: 13.5%
[2]
  growth: 38.3%
[3]
  growth: 46.1%
[4]
  growth: 47.6%
[5]
  growth: 26%
[6]
  growth: -2.27% (active)
[7]
  growth: -24% (active)
[8]
  growth: 27.6%
[9]
  growth: 42.8%
[10]
  growth: 47.3%

## CNC1=C([N+](=O)[O-])C(c2ccc(OC)cc2)C(C#N)=C(c2cccs2)O1 (stereo not given)
[1]
  growth: 103%
[2]
  growth: 99.8%
[3]
  growth: 103%
[4]
  growth: 99.6%
[5]
  growth: 109%
[6]
  growth: 125%
[7]
  growth: 102%
[8]
  growth: 102%
[9]
  growth: 110%
[10]
  growth: 111%

## O=C(NC1CC(F)C1)c1cc2cccnc2n1-c1ccc(Cl)c(Cl)c1 (stereo not given)
[1]
  growth: 100%
[2]
  growth: 103%
[3]
  growth: 97.3%
[4]
  growth: 98.9%
[5]
  growth: 101%
[6]
  growth: 83%
[7]
  growth: 88.5%
[8]
  growth: 96.5%
[9]
  growth: 95.2%
[10]
  growth: 109%

## Cc1nc2cc(O)c(O)cc2cc1Oc1ccc(NC(=O)Nc2ccc(Cl)c(Cl)c2)cc1
[1]
  growth: 62.8%
[2]
  growth: 38.3%
[3]
  growth: 94%
[4]
  growth: 35.7%
[5]
  growth: 62.1%
[6]
  growth: 37.5%
[7]
  growth: 1.87% (active)
[8]
  growth: 50.5%
[9]
  growth: 103%
[10]
  growth: 34.7%

## O=C(CCCCCCN1CC(=O)N2[C@H](c3ccc(Br)cc3)c3[nH]c4ccccc4c3C[C@@H]2C1=O)NO
[1]
  growth: 53%
[2]
  growth: 80.2%
[3]
  growth: 50.3%
[4]
  growth: 52.2%
[5]
  growth: 44.7%
[6]
  growth: 31.3%
[7]
  growth: 26.9%
[8]
  growth: 80%
[9]
  growth: 89.1%
[10]
  growth: 38.7%

## CC(=O)c1ccc(Nc2nccc(-c3ccc4ccccc4c3)n2)cc1
[1]
  growth: 94.4%
[2]
  growth: 57.1%
[3]
  growth: 97.8%
[4]
  growth: 102%
[5]
  growth: 98.4%
[6]
  growth: 97.5%
[7]
  growth: 45.6%
[8]
  growth: 89.1%
[9]
  growth: 96.9%
[10]
  growth: 105%

## Cn1c2c(c3ccc(Cl)c(Cl)c31)C(C#N)C(C)(C)NC2=O (stereo not given)
[1]
  growth: 97.6%
[2]
  growth: 59.4%
[3]
  growth: 91.4%
[4]
  growth: 90.7%
[5]
  growth: 91%
[6]
  growth: 72.8%
[7]
  growth: 55.8%
[8]
  growth: 89.5%
[9]
  growth: 69.3%
[10]
  growth: 92.2%

## Oc1c(CN2CCOCC2)cc(COCc2ccccc2)c2cccnc12
[1]
  growth: 39.1%
[2]
  growth: 43.4%
[3]
  growth: 14.7%
[4]
  growth: 10.7%
[5]
  growth: 16.1%
[6]
  growth: 62.4%
[7]
  growth: 4.41% (active)
[8]
  growth: 26.5%
[9]
  growth: 32.6%
[10]
  growth: 62.8%

## COc1ccc(C2CC(c3cc(OC)c(OC)c(OC)c3)=NO2)cc1OCCCCOc1cc2c(cc1OC)C(=O)N1CCC[C@H]1C=N2 (stereo not given in full)
[1]
  growth: -16% (active)
[2]
  growth: -0.71% (active)
[3]
  growth: 17.4%
[4]
  growth: 22.8%
[5]
  growth: -14.8% (active)
[6]
  growth: 20.3%
[7]
  growth: -32.5% (active)
[8]
  growth: 20%
[9]
  growth: -35.3% (active)
[10]
  growth: -32.9% (active)

## CCOC(=O)C#Cc1c(C(=O)OCC)nnn1Cc1ccc(C(F)(F)F)cc1
[1]
  growth: 97.9%
[2]
  growth: 71.9%
[3]
  growth: 93.4%
[4]
  growth: 103%
[5]
  growth: 95.8%
[6]
  growth: 65.5%
[7]
  growth: -15.1% (active)
[8]
  growth: 95.8%
[9]
  growth: 43.6%
[10]
  growth: 17.2%

## N#CSc1c[nH]c2cccc(/C=C/C(=O)/C=C(O)/C=C/c3cccc4[nH]cc(SC#N)c34)c12
[1]
  growth: -36.8% (active)
[2]
  growth: -73.1% (active)
[3]
  growth: -47.5% (active)
[4]
  growth: -32.6% (active)
[5]
  growth: -22.9% (active)
[6]
  growth: -72% (active)
[7]
  growth: -68.2% (active)
[8]
  growth: -69.7% (active)
[9]
  growth: -60.3% (active)
[10]
  growth: -77.7% (active)

## COc1ccc(/C=C(/C(=O)n2cnnn2)c2cc(OC)c(OC)c(OC)c2)cc1
[1]
  growth: 41.8%
[2]
  growth: 40.7%
[3]
  growth: 50.8%
[4]
  growth: 25.6%
[5]
  growth: 12.7%
[6]
  growth: 69.3%
[7]
  growth: 20.6%
[8]
  growth: 29%
[9]
  growth: 35.5%
[10]
  growth: -3.15% (active)

## COc1ccccc1C(=O)Nc1cccc(NC(=O)c2ccoc2C)c1
[1]
  growth: 47.5%
[2]
  growth: 70.7%
[3]
  growth: 59.5%
[4]
  growth: 49.5%
[5]
  growth: 13.9%
[6]
  growth: 47.2%
[7]
  growth: 13.9%
[8]
  growth: 28.2%
[9]
  growth: 32.9%
[10]
  growth: 39.2%

## NC(=O)c1cnc(Nc2cccc(N)c2)nc1NCCCNC(=O)C1CCC1
[1]
  growth: 79.8%
[2]
  growth: 69.1%
[3]
  growth: 86.6%
[4]
  growth: 46.6%
[5]
  growth: 69.8%
[6]
  growth: 123%
[7]
  growth: 64.5%
[8]
  growth: 87.7%
[9]
  growth: 76.8%
[10]
  growth: 28.2%

## Oc1c(CN2CCCC2)cc(CSCc2ccccc2)c2cccnc12
[1]
  growth: 11.8%
[2]
  growth: -4.43% (active)
[3]
  growth: -0.478% (active)
[4]
  growth: 4.78% (active)
[5]
  growth: 2.01% (active)
[6]
  growth: 14.5%
[7]
  growth: 12.9%
[8]
  growth: 9.29% (active)
[9]
  growth: 6.65% (active)
[10]
  growth: 51%

## Cc1c(CN)cc(-c2ccc(Cl)cc2)n1-c1ccccc1
[1]
  growth: 73.8%
[2]
  growth: 38.4%
[3]
  growth: 88.4%
[4]
  growth: 91.6%
[5]
  growth: 75.5%
[6]
  growth: 90.1%
[7]
  growth: 68%
[8]
  growth: 75.2%
[9]
  growth: 90.8%
[10]
  growth: 110%

## O=S1(=O)C=C(c2ccccc2)C(c2ccccc2)=C1
[1]
  growth: 60.1%
[2]
  growth: 44.7%
[3]
  growth: 90.8%
[4]
  growth: 54.3%
[5]
  growth: 36.5%
[6]
  growth: -1.68% (active)
[7]
  growth: -70.7% (active)
[8]
  growth: 70.9%
[9]
  growth: 3.9% (active)
[10]
  growth: -88.5% (active)

## Clc1ccccc1-c1cnn2cc(-c3ccccc3)cnc12
[1]
  growth: 90.3%
[2]
  growth: 83.2%
[3]
  growth: 87%
[4]
  growth: 86%
[5]
  growth: 75.3%
[6]
  growth: 82.9%
[7]
  growth: 77.3%
[8]
  growth: 70.5%
[9]
  growth: 76.7%
[10]
  growth: 91.8%

## CC1=C(C(=O)Nc2ccccc2)C(c2ccc3c(c2)OCO3)NC(=S)N1 (stereo not given)
[1]
  growth: 97.9%
[2]
  growth: 96.7%
[3]
  growth: 107%
[4]
  growth: 121%
[5]
  growth: 113%
[6]
  growth: 112%
[7]
  growth: 87.9%
[8]
  growth: 108%
[9]
  growth: 101%
[10]
  growth: 117%
